Screen size: about 4,400 compounds; about 390 (8.9%) showed an effect of 50% or more. This excerpt belongs to a sample that is enriched for strong results.
Each molecule was assayed on Trypanosoma brucei (assay: DNDI: Inhibition of Human African Trypanosomiasis, SBRI 427, in vitro at 2 ug.mL-1).
Format: functional

Compared with CCOc1ccc(-c2nc(CN(C)CCc3ccccc3)co2)cc1, CCOc1cccc(-c2nc(CNc3ccccc3C)co2)c1 is higher in “% inhibition” value: 10% for the first, 20% for the second.

First: CC(C)c1ccc(N/C(=N\O)c2ccc(Oc3cccc4ccccc34)nc2)cc1
Second: O/N=C(\Nc1ccccc1)c1cccnc1Oc1ccc2ccccc2c1
The “% inhibition” value of the first is higher: 16% for the first, 14% for the second.

First: O/N=C(\NCc1ccncc1)c1ccc(Oc2c(F)c(F)cc(F)c2F)nc1
Second: O/N=C(\NCc1cccs1)c1ccc(Oc2c(F)c(F)cc(F)c2F)nc1
The “% inhibition” value of the first is higher: 6% for the first, 1% for the second.

Going from CC(C)CN(C)Cc1coc(-c2ccccc2Cl)n1 to C=CCN(Cc1coc(-c2ccccc2Cl)n1)C1CCCCC1, the “% inhibition” value rises from 1% to 13%.

Going from COc1ccc(Oc2ncccc2/C(=N/O)N(C)C2CCCCC2)cc1 to COc1ccc(Oc2ncccc2/C(=N/O)NC2CCCCC2)cc1, the “% inhibition” value rises from -15% to 98%.

First: O/N=C(\NC1CCCC1)c1cccnc1Oc1ccc2c(c1)CCCC2
Second: O/N=C(\NC1CCC1)c1cccnc1Oc1ccc2c(c1)CCCC2
The “% inhibition” value of the first is lower: 1% for the first, 100% for the second.

Compared with O/N=C(/c1cccnc1Oc1ccc2ccccc2c1)N1CCC2CCCCC2C1 (stereo not given), COc1ccc(Oc2ncccc2/C(=N/O)N2CCC3CCCCC3C2)cc1 (stereo not given) is lower in “% inhibition” value: 100% for the first, -2% for the second.

First: O/N=C(/c1cccnc1Oc1ccc(Cl)cc1)N1CCC2CCCCC2C1 (stereo not given)
Second: COc1ccc(Oc2ncccc2/C(=N/O)NC2CCCC2)cc1
The “% inhibition” value of the first is lower: -20% for the first, 99% for the second.

Going from O/N=C(\NCc1ccccc1)c1cccnc1Oc1ccc2c(c1)CCCC2 to O/N=C(\NC1CCCCC1)c1cccnc1Oc1ccc2ccccc2c1, the “% inhibition” value rises from -4% to 99%.

First: O/N=C(/c1ccnc(Oc2ccc(Cl)cc2)c1)N1CC=CCC1
Second: Cc1cc(Oc2ccc(/C(=N/O)N3CCN(c4ccc(F)cc4)CC3)cn2)cc(C(C)C)c1
The “% inhibition” value of the first is higher: 8% for the first, 3% for the second.

Going from COc1ccc(-c2nc(Cn3nc(C)cc3C)co2)cc1 to COc1ccc(-c2nc(CNCCc3ccc(C)cc3)co2)cc1, the “% inhibition” value rises from -6% to -3%.

First: Cc1cccc(N2CCN(Cc3coc(-c4ccc(Br)cc4)n3)CC2C)c1 (stereo not given)
Second: COc1ccc(-c2nc(CN3CCN(c4cccc(Cl)c4)CC3)co2)cc1
The “% inhibition” value of the first is higher: 15% for the first, 10% for the second.

Going from Cc1ccc(CN/C(=N\O)c2ccc(Oc3cc(Cl)ccc3Cl)nc2)o1 to N/C(=N/O)c1cccnc1Oc1ccc2ccccc2c1, the “% inhibition” value falls from 9% to -3%.

First: Cc1cccc(Oc2ncccc2/C(=N/O)N2CCC=N2)c1C
Second: COc1ccc(Oc2ncccc2/C(=N/O)N2C(C)CCC2C)cc1 (stereo not given)
The “% inhibition” value of the first is higher: 2% for the first, -10% for the second.

Going from COc1ccc(Oc2ncccc2/C(=N/O)NC2CCC2)cc1 to COc1ccc(Oc2nc(C)ccc2/C(=N/O)NC2CCC(C)CC2)cc1 (stereo not given), the “% inhibition” value falls from 98% to 47%.

Source: ChEMBL document CHEMBL1857833, “Screening and optimization of specific chemical series against human African Trypanosomiasis (HAT)”
